This is an account of results in PubChem BioAssay (NCATS).

Values joined by “and” are separate entries in the source; they are usually repeats but may differ in a detail not shown here. Equal values may be shown once. Records with an inconclusive call do not appear. Values without a mark were called inactive. Active and inactive are the calls of the source. Calls come from the whole dose curve; as a rule, active = well fitted curve in the direction sought with a large enough effect; inconclusive = small, poorly fitted or top-dose-only effect, or another doubt; inactive = no such curve, though single readings can be large; an effect the other way counts as inactive or inconclusive.

Experiment [1] deals with Cellular tumor antigen p53 (Homo sapiens) (UniProt P04637). Kind of experiment: Primary qHTS for small molecule compounds that upregulate eGFP-tagged delta133p53alpha (in N-terminal) cells. (AID 2060322).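 For activation: 0% = DMSO vehicle and 100% = reference activator.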 Note: nearly all actives have a fitted effect of over 75% in size. Note: potency is the fitted concentration of half-maximal effect. The note with it: NCI-H358 eGFP-delta133p53alpha fluorescence, 24 h; activation: active compounds read high. Summed up:
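NCI-H358 cells pre-induced 24 h with 10 ng/ml doxycycline to express N-terminal eGFP-delta133p53alpha, then dosed 24 h at 37C without doxycycline; fixed, Hoechst-stained, GFP intensity by laser scanning cytometry, normalized to DMSO (0%) and 57.5 uM 5-azacytidine (100%).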

The target of experiment [2] is Aldehyde dehydrogenase, mitochondrial (Homo sapiens) (UniProt P05091). In words: qHTS for Inhibitors of the Aldehyde Dehydrogenase Family (ALDH2) Primary screen (AID 2061308).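 Note: plate controls were vehicle for no effect and reference inhibitor for full effect; nearly all actives have a fitted effect of over 55% in size.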 Particulars: ALDH2 enzyme inhibition qHTS, 1536-well; series mostly up to 56 µM.
Experiment [3] addresses Retinaldehyde dehydrogenase 3 (Homo sapiens) (UniProt P47895). Kind of experiment: qHTS for Inhibitors of the Aldehyde Dehydrogenase Family (ALDH1A3) Confirmatory screens (AID 2061311). Note: nearly all actives have a fitted effect of over 60% in size. Note: potency is the fitted concentration of half-maximal effect. The note with it: ALDH inhibition qHTS; series mostly up to 46 µM.
Experiment [4] shares this target. Kind of experiment: qHTS for Inhibitors of the Aldehyde Dehydrogenase Family (ALDH1A3) Primary screen (AID 2061315). Note: potency is the fitted concentration of half-maximal effect. Particulars: ALDH inhibition qHTS; series mostly up to 56 µM.
Experiment [5] has as its target Aldehyde dehydrogenase 1A1 (Homo sapiens) (UniProt P00352). Kind of experiment: qHTS for Inhibitors of the Aldehyde Dehydrogenase Family (ALDH1A1) Confirmatory screens (AID 2061316). Note: nearly all actives have a fitted effect of over 65% in size. Note: potency is the fitted concentration of half-maximal effect. The note with it: ALDH inhibition qHTS; series mostly up to 47.3 µM. A general note: Quantitative high-throughput screening tests each substance at several concentrations.
In experiment [6] the target is Retinaldehyde dehydrogenase 3 (Homo sapiens) (UniProt P47895). In words: qHTS for Inhibitors of the Aldehyde Dehydrogenase Family (ALDH1A3) Validation screen (AID 2061312). Note: potency is the fitted concentration of half-maximal effect; nearly all actives have a fitted effect of over 45% in size. Particulars: ALDH1A3 enzyme inhibition qHTS validation, fluorescence; series mostly up to 84.7 µM.
Experiment [7] can be described thus: BET inhibitor-based combinations targeting novel dependencies in MECOM-rearranged (r) AML: SET-2 cell line (AID 2202231). Note: potency is the fitted concentration of half-maximal effect; nearly all actives have a fitted effect of over 35% in size. Particulars: SET-2 AML cells viability, CellTiter-Glo luminescence, 48 h; viability: active compounds read low, concentration not given here. Summed up:
(§1)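 Each compound was tested at eleven concentrations on cells seeded at 500/well. After two days' incubation, ATP-based luminescence reported viability; responses relative to DMSO and blank wells yielded AUC and cell-line-centred Z-AUC.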
For orientation: Cellular ATP, detected with luciferase, serves as a proxy for viable cell number.

Experiment [8] is described as follows: BET inhibitor-based combinations targeting novel dependencies in MECOM-rearranged (r) AML: OCI-AML3 cell line (AID 2202232). Note: potency is the fitted concentration of half-maximal effect; nearly all actives have a fitted effect of over 35% in size. Particulars: CellTiter-Glo luminescence, 48 h; Potency: OCI-AML3 viability; series mostly up to 46 µM. Summed up: as §1
The nature of experiment [9]: BET inhibitor-based combinations targeting novel dependencies in MECOM-rearranged (r) AML: MV-4-11 cell line (AID 2202233). Note: potency is the fitted concentration of half-maximal effect; nearly all actives have a fitted effect of over 45% in size. The note with it: MV-4-11 AML viability, CellTiter-Glo luminescence, 48 h; series mostly up to 46 µM. The essentials: (§2)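 First, 500 cells per well were seeded; next, drugs were pinned as 11-point doses; then plates sat 48 hr in the incubator; finally CellTiter-Glo was added and luminescence read, with AUC and Z-AUC computed.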

The nature of experiment [10]: BET inhibitor-based combinations targeting novel dependencies in MECOM-rearranged (r) AML: HNT-34 cell line (AID 2202234). Note: potency is the fitted concentration of half-maximal effect; nearly all actives have a fitted effect of over 35% in size. The note with it: HNT-34 AML viability, CellTiter-Glo luminescence, 48 h; series mostly up to 46 µM. The essentials:
as §2

A short description of experiment [11]: BET inhibitor-based combinations targeting novel dependencies in MECOM-rearranged (r) AML: UCSD-AML1 cell line (AID 2202235). Note: potency is the fitted concentration of half-maximal effect; nearly all actives have a fitted effect of over 40% in size. The note with it: UCSD-AML1 AML cells viability, CellTiter-Glo, 48 h; series mostly up to 46 µM. The essentials: as §2
Experiment [12] is described as follows: BET inhibitor-based combinations targeting novel dependencies in MECOM-rearranged (r) AML: AML-191 cell line (AID 2202236; note: potency is the fitted concentration of half-maximal effect; nearly all actives have a fitted effect of over 35% in size). Particulars: AML-191 viability, CellTiter-Glo luminescence, 48 h; series mostly up to 46 µM. Summed up:
as §1

The nature of experiment [13]: BET inhibitor-based combinations targeting novel dependencies in MECOM-rearranged (r) AML: AML-194 cell line (AID 2202237; note: potency is the fitted concentration of half-maximal effect; nearly all actives have a fitted effect of over 40% in size). The note with it: AML-194 (MECOM-r AML) viability, CellTiter-Glo, 48 h; series mostly up to 46 µM. The essentials:
as §1

Experiment [14] addresses Retinal dehydrogenase 2 (Homo sapiens) (UniProt O94788). In words: qHTS for Inhibitors of the Aldehyde Dehydrogenase Family (ALDH1A2) Confirmation screens (AID 2061314). Note: potency is the fitted concentration of half-maximal effect; nearly all actives have a fitted effect of over 65% in size. The note with it: ALDH1A2 enzyme inhibition qHTS confirmation; series mostly up to 45.9 µM.

Chain of Cellular tumor antigen p53 (Homo sapiens) (P04637 whole entry, looked up): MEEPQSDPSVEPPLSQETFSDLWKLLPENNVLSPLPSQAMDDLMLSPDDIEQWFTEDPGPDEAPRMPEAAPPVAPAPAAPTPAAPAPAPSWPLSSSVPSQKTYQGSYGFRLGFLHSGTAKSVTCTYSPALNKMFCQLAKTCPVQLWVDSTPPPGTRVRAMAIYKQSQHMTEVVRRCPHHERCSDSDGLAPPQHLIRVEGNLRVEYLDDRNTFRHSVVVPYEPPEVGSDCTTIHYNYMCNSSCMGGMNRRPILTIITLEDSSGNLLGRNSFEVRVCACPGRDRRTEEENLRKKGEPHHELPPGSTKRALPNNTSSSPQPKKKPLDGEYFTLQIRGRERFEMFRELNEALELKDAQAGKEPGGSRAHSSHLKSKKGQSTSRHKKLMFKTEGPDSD

Consider `CC(=O)CC1CCC(C(C)C(=O)OCC(O)CO)O1` (stereo not drawn), for which the activation in experiment [1] was -0.763%. Besides, in experiment [2], the Potency result is “inactive”. Also, the Potency is 4.49 µM (active) in experiment [3], 15.8 µM (active) in [4] and 15.9 µM (active) in experiment [5].

As for `OC[C@H]1O[C@@H](Oc2cc(O)cc(-c3cc4ccc(O)cc4o3)c2)[C@H](O)[C@@H](O)[C@@H]1O`, the activation in experiment [1] was 13.4%. For the same compound, in experiment [2], the Potency entry is “inactive”. In addition, in experiment [3], the Potency was 12.3 µM (active).

In the case of `O=[N+]([O-])c1ccc(-[n+]2nc(-c3ccccc3)nn2-c2ccc(I)cc2)cc1`, the activation in [1] is -2.39%. The Potency result in experiment [2] is “inactive”. Also, the Potency in experiment [3] was 11.3 µM (active); in [6], 17.8 µM (active).

`CC1=CC2=C(C)C(=O)C(C)(O)C(O)C2CO1` (stereo not drawn): the activation in experiment [1] is -5.34%. For the same compound, the Potency result in [2] and in experiment [5] was “inactive” in each case. Besides, the Potency in experiment [3] is 22.5 µM (active).

`COc1ccc(C2COc3cc(O)ccc3C2)c(O)c1` (stereo not drawn): the activation in experiment [1] was -12.2%. Further, the Potency result in experiment [2] was “inactive”. In addition, the Potency in [3] was 17.9 µM (active); in [4], 25.1 µM (active).

On to `COc1ccc(S(=O)(=O)Nc2cccnc2Nc2ccc(O)cc2)cc1`, for which the activation in [1] is -22.5% and 22.4%. Moreover, in experiment [2], the Potency entry was “inactive”. In addition, the Potency in experiment [3] is 10.1 µM (active); in experiment [4], 7.94 µM (active); in experiment [5], 6.34 µM (active); in experiment [7] it was 1.32 µM (active); in experiment [8], 0.662 µM (active); in [9], 0.742 µM (active). For the same compound, the Potency is 0.59 µM (active) in experiment [10], 0.468 µM (active) in experiment [11], 0.468 µM (active) in [12] and 0.662 µM (active) in [13].

With `C=C1C(=O)O[C@@H]2C3C(=C(C)[C@@H](O)[C@@H](OC(=O)/C(=C/C)COC(C)=O)[C@@H]12)C(=O)[C@H]1O[C@@]31C` (stereo partly drawn), the Potency in [1] is 2.08 µM (active); in experiment [14], 0.98 µM (active). Besides, the Potency result in [2], in experiment [3], in [4] and in experiment [5] was “inactive” each time.
